Compound activity: PubChem, National Center for Advancing Translational Sciences (NCATS)
IL-1B inflam inh: blocks inflammasome-driven IL-1 beta release. hit rate 4.7% among 360,000. THP-1 LPS/ATP IL-1B secretion, AlphaLISA, 16 h; hits give low values. activity change, % at 57.5 µM. AID 743279; in the data active means activity change below about -50%; inconclusive means mostly about -30% to -49%
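THP-1 cells pretreated 1 hr with compounds (up to 57.5 uM final), then stimulated with LPS (250 ng/mL final) plus ATP (1.25 mM final); secreted IL-1B measured by AlphaLISA after 16 hr, decreased signal indicating inhibition.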
HT1080 IDH1KD tx: toxicity to HT-1080 IDH1 knockdown cells (counter line). Potency, µM (top dose mostly 46.1 µM), usual class: cytotoxic. hit rate 2% among 360,000. HT-1080 IDH1 knockdown viability, ATP luminescence, 48 h
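% activity derives from luminescence (CellTiter-Glo), normalised to DMSO and no-cell wells. HT-1080-IDH1KD cells, 750/well, had 48 h compound exposure at 37 °C.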
HT1080NT lethal: kills 2HG-producing HT-1080-NT fibrosarcoma cells; HT-1080-NT fibrosarcoma viability, CellTiter-Glo ATP luminescence, 48 h; Potency, µM (doses to about 46.1 µM), most hits filed as cytotoxic; hit rate 1.6% among 360,000; AID 686970;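 further: NT is the 2HG producing partner of a matched IDH1 knockdown line; nearly all actives have a fitted effect of over 55% in size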
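Fibrosarcoma NT cells, 750 per well in 5% FBS RPMI, were exposed to compound for 48 hours. Viability: CellTiter-Glo luminescence.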
TDP1 cell CPT: DT40-hTDP1 cell growth loss with CPT; chicken DT40 Tdp1-/-;hTDP1 cells + 20 nM CPT, ATP luminescence, 48 h; Potency, µM (top dose mostly 46.2 µM), most hits filed as inhibitors; hit rate 12% among 420,000; AID 686979; further: nearly all actives have a fitted effect of over 55% in size
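Chicken DT40 Tdp1-/- cells complemented with human TDP1, 400 cells/well, exposed to compounds plus 20 nM camptothecin for at least 48 h at 37 C; viability read as ATP content by CellTiter-Glo luminescence.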
ELG1 DNA repair: blocks ELG1-dependent DNA repair in HEK293T cells; HEK293T ELG1-luciferase reporter, luminescence, 16 h; DNA damage induced by 5-fluorouridine; Potency, µM (series often up to 46.1 µM), actives largely listed as inhibitors; hit rate 2.3% among 330,000; further: nearly all actives have a fitted effect of over 55% in size
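HEK293T cells expressing luciferase-tagged ELG1 (2,000/well) received 5-Fluorouridine plus compound or DMSO for 16 hr at 37 °C. Luciferase was read by ONE-Glo luminescence after 30 min at room temperature.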
DT40 TDP1 no CPT: qHTS for Inhibitors of human tyrosyl-DNA phosphodiesterase 1 (TDP1): qHTS in cells in absence of CPT; Potency, µM (doses to about 46.2 µM), usual class: inhibitors; hit rate 15% among 420,000; DT40 Tdp1-/- hTDP1 cells, no CPT, ATP luminescence, 48 h; further: nearly all actives have a fitted effect of over 55% in size
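Camptothecin absent (DMSO only). Human TDP1-complemented DT40 knockout cells, 400 cells/well, 37 °C for minimum 48 hr; ATP measured via CellTiter-Glo, 30 min dark incubation, luminescence.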
Each line names hits and unclear results; the compound was inactive in the other large screens. Rows were chosen to be rich in hits. Some 19% of all compounds tested hit in one or more screens of this group. Unless noted, the call rests on the fitted dose curve; in most records, active means well fitted curve in the direction sought with a large enough effect; inconclusive means small, poorly fitted or top-dose-only effect, or another doubt; inactive means no such curve, though single readings can be large; an effect the other way counts as inactive or inconclusive.

CC(C)(C)c1cc(CN(CCO)CCO)c(O)c(C(C)(C)C)c1	TDP1 cell CPT inconclusive, ELG1 DNA repair inconclusive
COC1OC(c2ccccc2)=C(c2ccc(C(N)=O)cc2)c2ccc(F)cc21 (stereo unspecified)	DT40 TDP1 no CPT inconclusive (no result: ELG1 DNA repair)
CCN(C[C@H]1N[C@@](Cc2ccccc2)(C(=O)OC)[C@H]2C(=O)N(Cc3ccccc3)C(=O)[C@@H]12)S(=O)(=O)c1ccc(C(F)(F)F)cc1	TDP1 cell CPT inconclusive, DT40 TDP1 no CPT inconclusive
CC(C)CNC(=O)C1C(=O)Nc2ccccc2C(=O)N1C(C)(C)C (stereo unspecified)	none (no result: ELG1 DNA repair)
Cc1cc2c(c(-c3nc4ccccc4s3)c1)OC(CNC(=O)CCc1cccnc1)C2 (stereo unspecified)	TDP1 cell CPT 0.12µM, DT40 TDP1 no CPT 0.13µM (no result: IL-1B inflam inh, HT1080 IDH1KD tx, HT1080NT lethal, ELG1 DNA repair)
CCCc1c(-c2ccc(Cl)cc2)ncn1Cc1ccccc1OC	HT1080 IDH1KD tx inconclusive, HT1080NT lethal inconclusive, TDP1 cell CPT 12µM, DT40 TDP1 no CPT 21µM (no result: ELG1 DNA repair)
Cc1cccc(C)c1NC(=O)COC(=O)c1ccccc1Nc1ccccc1	TDP1 cell CPT inconclusive, DT40 TDP1 no CPT 9.2µM
CSCCC(NC(=O)c1ccco1)C(=O)NCC(C)(C)N1CCOCC1 (stereo unspecified)	none
CC(=O)NC1CC2CCCC(C1)N2C(=O)Nc1c(C)cccc1C (stereo unspecified)	none (no result: ELG1 DNA repair)
COCCN1C(=O)CCC1(C)C(=O)Nc1c(C)cccc1C (stereo unspecified)	none (no result: ELG1 DNA repair)
Cc1[nH]c2ccccc2c1C(=O)COC(=O)c1ccc([N+](=O)[O-])s1	TDP1 cell CPT inconclusive
CCN(CC)CCNCc1cc(Cl)ccc1OCc1ccccc1F	IL-1B inflam inh -90, HT1080 IDH1KD tx inconclusive, HT1080NT lethal 23µM, TDP1 cell CPT inconclusive, DT40 TDP1 no CPT inconclusive
O=S(=O)(c1ccc2c(c1)C(=NO)c1cc(S(=O)(=O)N3CCCCC3)ccc1-2)N1CCCCC1	IL-1B inflam inh -85, HT1080 IDH1KD tx 0.58µM, HT1080NT lethal 0.37µM, TDP1 cell CPT 4.1µM, ELG1 DNA repair inconclusive, DT40 TDP1 no CPT 2.9µM
O=C(NCc1ccco1)c1cccn2c(=O)c3cc4ccccc4cc3nc12	none (no result: IL-1B inflam inh, HT1080 IDH1KD tx, HT1080NT lethal, TDP1 cell CPT, DT40 TDP1 no CPT)
Cc1cc(C)cc(NC(=O)CCCn2c(=O)c3cccn3c3ccccc32)c1	none (no result: IL-1B inflam inh, HT1080 IDH1KD tx, HT1080NT lethal, ELG1 DNA repair)
Cc1ccc(Cc2c(-c3ccc(Br)cc3)nc3cc(C)ccn23)cc1	TDP1 cell CPT 23µM, DT40 TDP1 no CPT 21µM (no result: ELG1 DNA repair)
CCC1NC(=O)c2cccnc2-n2c1nc1ccc(OC)cc1c2=O (stereo unspecified)	none (no result: ELG1 DNA repair)
N#CCCN1CCCN(CCC#N)CCN(CCC#N)CCCN(CCC#N)CC1	none
COc1ccc(-c2nc(N)nc(C(F)(F)F)c2-c2ccccc2OC)c(O)c1	TDP1 cell CPT inconclusive, DT40 TDP1 no CPT 23µM
COc1ccc(CCN(C)C(=O)c2cc(S(=O)(=O)N3CCCCCC3)ccc2OC)cc1OC	TDP1 cell CPT inconclusive, DT40 TDP1 no CPT inconclusive
CCN1CCc2c(sc(N)c2C(N)=O)C1	TDP1 cell CPT inconclusive, DT40 TDP1 no CPT 23µM
COC(=O)N/N=C/c1cc(Cl)c(OCc2ccccc2F)c(OC)c1	TDP1 cell CPT inconclusive, DT40 TDP1 no CPT 23µM
OC(c1cc(C(F)(F)F)nc2c(Cl)cc(Cl)cc12)C1CCCCN1 (stereo unspecified)	IL-1B inflam inh -89, HT1080 IDH1KD tx inconclusive, HT1080NT lethal inconclusive, TDP1 cell CPT 18µM, ELG1 DNA repair inconclusive, DT40 TDP1 no CPT inconclusive
COC(=O)c1cccc(C(=O)N2CCc3c(cnc(C)c3CNC(=O)c3ccsc3)C2)c1	none (no result: IL-1B inflam inh, HT1080 IDH1KD tx, HT1080NT lethal, ELG1 DNA repair)
Cc1ccccc1N1CCN(C2CCCN(C(=O)c3cn4cccc(C)c4n3)C2)CC1 (stereo unspecified)	TDP1 cell CPT 23µM, ELG1 DNA repair inconclusive, DT40 TDP1 no CPT 8.2µM
Cc1ccc2nc(SCc3nc4c(cnn4-c4ccccc4)c(=O)[nH]3)[nH]c2c1	TDP1 cell CPT 21µM, DT40 TDP1 no CPT 16µM
CN(C)N=C1c2cc(S(=O)(=O)N3CCOCC3)ccc2-c2ccc(S(=O)(=O)N3CCOCC3)cc21	TDP1 cell CPT inconclusive, ELG1 DNA repair inconclusive, DT40 TDP1 no CPT 21µM
CC1(C)CCC(=O)N2CC[C@H]3C[C@H](OC(=O)Nc4ccc(Br)cc4)C[C@@H]1[C@H]32	TDP1 cell CPT 35µM, ELG1 DNA repair inconclusive, DT40 TDP1 no CPT inconclusive
CCOc1ccccc1C(=O)Nc1ccc(S(=O)(=O)Nc2nccc(C)n2)cc1	none
COCCCNC(=O)c1cccn2c(=O)c3cc4ccccc4cc3nc12	IL-1B inflam inh -86, HT1080 IDH1KD tx inconclusive, TDP1 cell CPT 18µM, ELG1 DNA repair inconclusive, DT40 TDP1 no CPT 7.3µM
O=C(NCC(=O)N1CCc2ccccc2C1)c1ccccc1Cl	ELG1 DNA repair inconclusive
